Screening results as filed in PubChem BioAssay.
An excerpt weighted towards active compounds, which were near 2.4% of everything screened.
D2 PAM-1 – D2 dopamine receptor (human) potentiation; P14416; HEK293 T-REx D2, calcium flux, EC20 dopamine potentiation; potentiation, % at 10 µM; 340,000 tested, 0.34% active; AID 485347;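 active means potentiation over 3 SD above the plate norm, cut at about 30% in these data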; further: 0% is about no effect
Target sequence (P14416 whole entry, looked up): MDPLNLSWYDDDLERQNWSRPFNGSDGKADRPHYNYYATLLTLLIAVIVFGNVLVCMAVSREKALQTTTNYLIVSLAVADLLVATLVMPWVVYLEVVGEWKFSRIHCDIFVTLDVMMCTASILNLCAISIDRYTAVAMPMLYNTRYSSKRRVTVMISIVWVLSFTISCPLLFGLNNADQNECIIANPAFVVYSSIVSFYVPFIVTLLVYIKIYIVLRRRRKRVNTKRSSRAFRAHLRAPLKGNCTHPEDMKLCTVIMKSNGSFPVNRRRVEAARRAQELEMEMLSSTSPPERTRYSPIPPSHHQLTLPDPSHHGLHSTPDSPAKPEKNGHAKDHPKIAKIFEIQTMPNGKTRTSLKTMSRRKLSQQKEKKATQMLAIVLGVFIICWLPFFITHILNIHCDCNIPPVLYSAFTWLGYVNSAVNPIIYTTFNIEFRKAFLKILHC
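Using a no-wash calcium dye in inducible, force-coupled HEK293 Trex cells expressing D2, we tracked fluorescence each second for 180 s after compound, then for 180 s after EC20 dopamine to detect augmented signalling.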
D2 PAM-2 – potentiates the human D2 dopamine receptor allosterically; P14416; DiscoveRx D2 beta-arrestin cells, luminescence, 90 min; 100% = 57 uM dopamine signal; potentiation, % (no concentration beside the values); 360,000 tested, 0.23% active; in the data active means potentiation above about 50%; inconclusive means mostly about 30% to 49%
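PathHunter beta-arrestin assay in DiscoveRx D2 cells. Compounds were added with an EC20 of dopamine (50 nM final) for 90 min at 37 deg C. Luminescence was read 1 h after detection reagent, with 57 uM dopamine as the EC100 control.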
D2 ag-1 – agonists of human D2 dopamine receptor. P14416. HEK293 T-REx D2 cells, calcium flux agonist mode. activation, % at 2 µM. 340,000 tested, 0.53% active. AID 485358;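 active means activation over 3 SD above normal in the single-dose calcium agonist read, cut at about 30% in these data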; further: 0% is about no effect
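Agonism scored from kinetic calcium signal (1 read/sec, 180 s) following compound pin transfer, after a 10 s baseline. Cells: HEK293 Trex line expressing inducible D2 receptor coupled to calcium, dye-loaded after overnight culture at 30 C.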
D2 antagonist – antagonizes the human D2 dopamine receptor | HEK293 TREx D2 cells, calcium flux, dopamine EC80 | inhibition, % at 10 µM | 340,000 tested, 2% active | AID 485344; in the data active means inhibition above about 30%; inactive means below that, where a call was filed; further: 0% is about no effect
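Compounds are added to dye-loaded, induced HEK293 T-REx cells coupled to calcium release via D2; after a 3 min kinetic read an EC80 dopamine stimulus is given and fluorescence is recorded for 3 more min.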
D2 ag-2 – agonists of human D2 dopamine receptor (beta-arrestin). 360,000 tested, 0.084% active. DiscoveRx PathHunter D2 beta-arrestin, luminescence, 90 min; 100% = 57 uM dopamine signal. activation, % (test concentration not listed); in the data active means activation above about 40%; inconclusive means between about 15% and that limit
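DiscoveRx PathHunter D2 beta-arrestin cells (2,100/well) attached overnight, then compound-stimulated 90 min at 37 C in HBSS/10 mM HEPES/0.1% Tween-20 buffer; beta-galactosidase complementation read by luminescence after 1 h at ambient temperature. Dopamine 57 uM final (EC100) as control.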
D3 ag – confirmation of human D3 dopamine receptor agonists, beta-arrestin; shares compounds with D2 ag-1; DiscoveRx D3 beta-arrestin cells, luminescence, 90 min; Potency, µM (top dose mostly 76.9 µM), for inactives: at the highest dose activation, most hits filed as activators; 2,300 tested, 4% active;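 further: potency means the concentration at half of the fitted maximal effect; 100% = dopamine control response; nearly all actives have a fitted effect of over 70% in size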
D2 ag-3 – activates human D2 dopamine receptor in D3 counterscreen. Potency, µM (highest dose often 76.9 µM), for inactives: at the top dose activation, hits mostly activators. shares compounds with D2 ag-1. AID 720507. DiscoveRx PathHunter D2 beta-arrestin, luminescence, 90 min; response scale: percent relative to full dopamine signal. 2,300 tested, 5.9% active; further: potency means the concentration at half of the fitted maximal effect; % of control where 0% means no effect; nearly all actives have a fitted effect of over 70% in size
Starred values were filed as active, the others as inactive; ? = inconclusive; / = no result given. Unless noted, the call rests on the fitted dose curve; in most records, active means well fitted activation curve with a large enough effect; inconclusive means small, poorly fitted or top-dose-only effect; inactive means flat fitted curve, though single readings scatter.

SMILES | D2 PAM-1 | D2 PAM-2 | D2 ag-1 | D2 antagonist | D2 ag-2 | D3 ag | D2 ag-3
COc1ccc(-c2nn(-c3ccccc3)cc2C(=O)Nc2ccc(C(=O)O)cc2)cc1 | 2 | 7 | 0 | 7 | 4 | / | /
CN=c1scc(-c2ccco2)n1/N=C/c1ccc(O)c(O)c1 | -9 | 27 | 36* | 28 | 49* | ? | 35µM*
COc1ccc(C(CCN2CCN(c3ccccc3)CC2)c2c(OC)cc(OC)c3c(-c4ccccc4)cc(=O)oc23)cc1 (configuration not stated) | -9 | -11 | 69* | 79* | 9 | ? | ?
CC(=O)c1ccc(OC(=O)C2CSC3(C)CCC(=O)N23)cc1 (configuration not stated) | / | 11 | / | / | 0 | -4% | -2%
N#Cc1c(NCCO)nc(NCc2ccccc2)c2c1CCN(Cc1ccccc1)C2 | -6 | -1 | 0 | -16 | 1 | / | /
OC1(Cc2cc(-c3ccccc3)no2)CCN(CCCc2ccccc2)CC1 | -28 | -4 | 46* | 73* | -1 | ? | 11%
C/C(O)=c1/ccc2cccc3nc(C)nc1c23 | 5 | 26 | 7 | -2 | 6 | ? | 21%
COc1ccc(-c2nc(CN3CCN(C(=O)c4ccco4)CC3)c(C)o2)c(F)c1 | -16 | 15 | 61* | 25 | ? | ? | ?
Cc1onc(-c2ccccc2)c1C(=O)NNC(=S)NC(=O)c1ccc(Br)cc1 | -14 | -28 | 46* | 36* | -7 | 1% | -10%
COC(=O)c1ccc(NC(=O)CCN2CCN(c3ccccc3)CC2)cc1 | -8 | 9 | 54* | 50* | ? | ? | ?
O=C(CNC(=O)c1ccc(-c2ccccc2)cc1)Nc1ccc(S(=O)(=O)Nc2ncccn2)cc1 | -3 | -18 | 0 | -14 | -5 | / | /
Cc1cccc(N2CCN(C(c3ccccc3)c3nnc(-c4ccccc4Cl)o3)CC2)c1C (configuration not stated) | -6 | / | 1 | / | / | / | /
Fc1cc(F)cc(Nc2nc(Cl)nc(NC3CCCC3)n2)c1 | -5 | / | -1 | -4 | / | -6% | 0%
O=C(Cc1c(F)cccc1Cl)NNC(=O)c1ccncc1 | 4 | -3 | 0 | -10 | 8 | -2% | -1%
CCOc1cccc(CC(=O)NCc2ccc3c(c2)CCN3C(C)=O)c1OCC | -2 | / | 1 | / | / | / | /
COC(=O)c1cc(NC(=O)CN(c2cccc(OC)c2)S(=O)(=O)c2ccccc2)ccc1Cl | 3 | -11 | 2 | 13 | -2 | / | /
O=C(NCCNC(=O)c1ccc(-c2cccc(Cl)c2)o1)c1cnccn1 | / | -14 | / | / | 2 | / | /
COc1cccc(OC)c1OCCNCC1COc2ccccc2O1 (configuration not stated) | / | -23 | / | / | 1 | / | /
CN(CCOc1ccc(Cl)cc1)CC(O)c1ccccc1 (configuration not stated) | 3 | -17 | -1 | -17 | -2 | / | /
Cc1ccc(S(=O)(=O)c2nnn3c2nc(N2CCN(c4ccccc4F)CC2)c2ccccc23)cc1C | 5 | / | 1 | / | / | / | /
C=C(C)Cn1c2ccc(NC(=S)NCc3ccccc3F)cc2c(=O)n1C | / | -6 | / | / | 103* | / | /
Cc1ccc(CNC(=O)C(C)OC(=O)c2ccco2)cc1 (configuration not stated) | 2 | -2 | 0 | 6 | -2 | / | /
Cc1cc(C)cc(C(=O)N2CC(=O)Nc3ccccc32)c1 | 11 | -10 | -1 | -15 | 0 | / | /
CCOC(=O)NC(=O)CSc1nc(-c2ccc(C)c(C)c2)cn1-c1ccccc1 | 9 | 15 | -1 | 8 | -1 | 8% | 6%
NC(=O)c1ccc(NC(=O)CN2CCN(c3ccccc3)CC2)cc1 | -22 | -15 | 72* | 63* | 15 | ? | ?
SMILES | D2 PAM-1 | D2 PAM-2 | D2 ag-1 | D2 antagonist | D2 ag-2 | D3 ag | D2 ag-3
O=C(O)COCC(=O)Nc1ccc(OCCc2ccccc2)cc1 | -4 | -3 | 0 | 0 | -2 | -4% | 2%
CCc1ccc(NC(=O)C2CC(=O)N=C(N)S2)cc1 (configuration not stated) | 2 | -8 | 0 | 9 | -1 | / | /
CCN1C=C(Cc2ccccc2C)C2=C(C1)C(c1ccccc1C)C(C#N)=C(N)O2 (configuration not stated) | 0 | -34 | / | / | 0 | / | /
O=C(CN1CCN(C(=O)c2ccco2)CC1)Nc1ccc2c(c1)OCCO2 | -18 | 11 | 61* | 54* | ? | 25% | 24%
Cc1cccc(C2CN(C)CCc3c2cc(O)c(O)c3Cl)c1 (configuration not stated) | -23 | -16 | 52* | 79* | 6 | ? | 29%
O=C(Nc1cccc(F)c1)[C@@H](c1ccccc1)N1Cc2ccccc2C1=O | 2 | / | 0 | / | / | / | /
CC(C)c1cccc(-c2ccc3c(c2)S(=O)(=O)c2cccc(C(=O)O)c2C3=O)c1 | -7 | -14 | -1 | -2 | -4 | -1% | 0%
CCOC(=O)c1sc(NC(=O)c2c(CC)noc2C)nc1C | -10 | 0 | 0 | 0 | -1 | -2% | -1%
Cc1ccc(CN(C(=O)c2cccs2)C2CCS(=O)(=O)C2)cc1 (configuration not stated) | 4 | -2 | 0 | 1 | -1 | / | /
O=C(NCCOC(=O)c1ccc(C(=O)OCCNC(=O)c2cccnc2)s1)c1cccnc1 | -28 | -2 | 69* | 29 | -5 | -8% | -4%
Cc1sc(NC(=O)c2ccco2)c(CN2CCN(c3ccccn3)CC2)c1C | -30 | 19 | 68* | 124* | 8 | 11% | 30%
Cc1cc(N2CCN(Cc3ccccc3)CC2)n2nc(C)c(-c3ccccc3)c2n1 | -12 | -8 | -1 | 18 | -3 | / | /
Cc1ccc(C(=O)N2CCN(C34CC5CC(CC(C5)C3)C4)CC2)o1 | / | -13 | / | / | 0 | -2% | 1%
CCC(CC)c1nnc(NC(=O)c2cc(-c3ccccc3)nc3ccccc23)s1 | / | -14 | / | / | -1 | -12% | -2%
